PNC inhibitor – High Content Assay for Compounds that inhibit the Assembly of the Perinucleolar Compartment | PC3M PTB-GFP, PNC prevalence imaging, 16 h; hits give low values | activity change (PNC), negative = inhibition, % at 10 µM | actives 3.1% (n = 140,000) | AID 2417, 2010;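 active means readout at or below -70, meaning at least 70% loss of cells showing the perinucleolar compartment, a nuclear body marking cancer cells; inconclusive means readout between -30 and a set limit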;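 further: plate controls were DMSO wells for no effect and camptothecin positive control wells for full effect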
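PC3M cells stably expressing PTB-GFP, 750–1000 cells/well, treated 16 h at 37 °C with compound (23 nl of library stock), in duplicate. After paraformaldehyde fixation and Hoechst stain, imaged at 20x; PNC prevalence scored by image analysis.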
HPGD inh – qHTS Assay for Inhibitors of HPGD (15-Hydroxyprostaglandin Dehydrogenase) | 15-hydroxyprostaglandin dehydrogenase [NAD(+)] (Homo sapiens), P15428 | purified HPGD, NADH fluorescence kinetic, PGE2 substrate | Potency, µM, without a hit: at the top dose activity change, negative = inhibition, most hits filed as inhibitors | actives 4.3% (n = 150,000); further: potency means the concentration at half of the fitted maximal effect
Target sequence (P15428 whole entry, looked up): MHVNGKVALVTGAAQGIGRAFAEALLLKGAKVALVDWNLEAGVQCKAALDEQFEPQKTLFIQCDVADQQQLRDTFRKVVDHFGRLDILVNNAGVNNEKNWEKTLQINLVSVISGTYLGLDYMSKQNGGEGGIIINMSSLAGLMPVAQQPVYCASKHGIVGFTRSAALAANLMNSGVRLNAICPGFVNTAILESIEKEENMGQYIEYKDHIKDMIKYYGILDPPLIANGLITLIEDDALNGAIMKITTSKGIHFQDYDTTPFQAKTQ
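20 nM HPGD preincubated 15 min at room temperature with compound in 50 mM Tris-HCl pH 8, 0.01% Tween 20. Started with 1 mM NAD+ and 30 uM prostaglandin E2; NADH fluorescence (360/450 nm) read 5 times over 30-s intervals, last minus first.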
ALDH1A1 block – qHTS Assay for Inhibitors of Aldehyde Dehydrogenase 1 (ALDH1A1). actives 7.3% (n = 220,000). Aldehyde dehydrogenase 1A1 (Homo sapiens), P00352. Purified ALDH1A1, NADH fluorescence, propionaldehyde substrate. Potency, µM (series often up to 75.3 µM), without a hit: at the highest dose activity, negative = inhibition, hits mostly inhibitors. AID 1030, 2008;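 further: potency means the concentration at half of the fitted maximal effect; plate controls were no enzyme wells and a reference inhibitor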
Starred values were filed as active, the others as inactive; ? = inconclusive; . = not tested or not shown; ! = not confirmed by another sample; [ ] = another dose, or the depositor's remark. Compounds with a hit are over-represented: about 11% of the library has one in this group of screens. Unless noted, the call rests on the fitted dose curve; in most records, active means well fitted inhibition curve with a large enough effect (not every such curve was filed as active); inconclusive means small, poorly fitted or top-dose-only effect, or another doubt; inactive means no such curve, though single readings can be large or run the other way. Unless noted, on the % scale 0 is the no-effect control and ±100 the full control effect.

SMILES	PNC inhibitor	HPGD inh	ALDH1A1 block
Cc1o[nH]c(=O)c1C[C@@H](N)C(=O)O	.	0.5%	-12.0%
Oc1ccc(Cl)cc1Cl	.	-10.0%	-5.2%
CN1CCCC(C(=O)c2ccccc2)C1 (centres undefined)	82.2	-7.8%	7.5%
COc1ccc(N2C(=O)CS(=O)C(c3ccccc3)C2=O)cc1 (centres undefined)	.	.	1.12µM*
CCc1ccccc1NC(=O)CSc1nnc([C@@H](N)Cc2c[nH]c3ccccc23)o1	34.7	-14.2%	?
COc1ccc(NC(=O)N2CCCC3(CCN(C(=O)Oc4ccccc4)CC3)C2)cc1	.	-1.6%	?
Oc1ccc(Cl)cc1Cc1ccccc1	.	10µM*	-4.7%
COC(=O)C(N)CCCN=C(N)N[N+](=O)[O-] (centres undefined)	.	-5.4%	-2.2%
O=C(c1cc(C(=O)NCc2ccccc2)c(=O)n(Cc2ccccc2)c1)c1cc(Br)ccc1O	-21.7	10µM*	-14.1%
COc1cc(OC)c(OC)cc1/C=C1/C(=O)NC(=O)N(Cc2ccccc2)C1=O	.	.	5.1%
Cc1c(C(=O)c2cccc3ccccc23)c2cccc3c2n1[C@H](CN1CCOCC1)CO3	.	-22.5%	11.2µM*!
COc1ccc(NC(=O)c2c(C)nn(Cc3ccccc3Cl)c2Cl)cc1Cl	?	-8.1%	5.6%
CCOC(=O)C/C(C)=N/NC(=O)COc1ccccc1C	-15.1	.	?
CC1CCN(CC(=O)c2ccc3c(c2)OCCO3)CC1	.	.	7.94µM*
COc1ccccc1-n1c(-c2ccoc2)nc2ccccc2c1=O	2.3	-10.6%	?
CN(N=O)c1ccc(O)c(O)c1	.	8.91µM*	15.8µM*
COc1ccc2c(c1)[C@@]13CCCC[C@H]1[C@@H](C2)NCC3	.	4.3%	2.6%
C=C(C)c1cccc(C(C)(C)NC(=O)NC2CN3CCC2CC3)c1 (centres undefined)	-93.6*	-5.3%	?
N#CCCn1cc(C=C2C(=O)NC(=O)NC2=O)c(-c2ccccc2)n1	.	.	-9.8%
COc1ccc2c(c1)C13CCCCC1C(C2)N(C)CC3 (centres undefined)	.	-21.4%	-3.4%
Nc1cc(Cl)c2nonc2c1[N+](=O)[O-]	?	?	20µM*
C/C(=C\[C@@H](N)C(=O)O)CP(=O)(O)O	.	-11.1%	-4.8%
O=P(Nc1ccccc1)(Nc1ccccc1)Oc1ccc(Cl)cc1	14.0	5.62µM*	-3.1%
O=c1[nH]cc(COCC(F)(F)C(F)(F)C(F)(F)F)c(=O)[nH]1	.	.	-7.2%
Nc1ccc(Br)cc1	.	-10.6%	?
SMILES	PNC inhibitor	HPGD inh	ALDH1A1 block
Cc1c(C(=O)NCCC2=CCCCC2)oc2ccc(S(=O)(=O)N3CCC4(CC3)OCCO4)cc12	?	-18.0%	22.4µM*
CC(C)c1cccc(O)c(=O)c1	.	?	4.9%
O=C(COc1ccc(Cl)cc1)NC1CN2CCC1CC2 (centres undefined)	-1.4	-4.0%	20.6%
N[C@H](CP(=O)(O)O)C(=O)O	.	-3.3%	-2.4%
Cn1cc(C(=O)NP(=O)(N2CCOCC2)N2CCOCC2)c2ccccc21	.	.	8.0%
CC(=O)[O-].CC(=O)[O-].O.O.[Cd+2]	.	-1.7%	7.51µM*
COc1cc(/C=C2/C(=O)NC(=O)N(c3ccccc3)C2=O)ccc1O	28.2	?	?
CNC(=O)[C@@H]1C[C@H]1[C@@H](NP(=O)(c1ccccc1)c1ccccc1)c1ccccc1	.	-2.1%	-11.4%
CNC(C(=O)c1ccccc1)C(OC)c1ccccc1 (centres undefined)	43.3	-1.9%	?
N#Cc1ccc(CN2CCCC3(CCN(C(=O)Oc4ccccc4)CC3)C2)cc1	.	-3.0%	?
CNC[C@H](O)c1ccc(OC(=O)C(C)(C)C)c(OC(=O)C(C)(C)C)c1	.	3.6%	26.2%[20.9 µM]
O=C1CC2(CCCC2)CC(=O)N1CCCCN1CCN(c2ncccn2)CC1	-0.1	4.8%	3.55µM*
O=c1oc2ccccc2c(O)c1Cc1c(O)c2ccccc2oc1=O	.	-6.7%	6.31µM*!
CCCC[C@H]1C(=O)O[C@H](C)[C@H](NC(=O)c2cccc(NC=O)c2OC)C(=O)O[C@@H](C)[C@@H]1OC(=O)CC(C)C	.	-9.9%	-7.0%
Cc1cc(Br)ccc1N1C(=O)CC(=O)NC1=O	-12.5	-4.0%	-1.3%
O=C1C2CCCN2C(c2ccncc2)N1c1ccc(Cl)c(Cl)c1 (centres undefined)	?	.	20µM*
O=c1[nH]c(=S)n(-c2ccc(Cl)cc2)c(O)c1C=Nc1ccc(N2CCOCC2)cc1	.	.	0.6%
CN1CCC(O)(c2ccccc2)C(C(=O)c2ccccc2)C1 (centres undefined)	26.6	-3.8%	0.141µM*
COc1ccc(CCNCc2cccc(C(F)(F)F)c2)cc1OC	.	.	-7.5%
COc1cccc(NP(=O)(Oc2ccc(Cl)cc2)Oc2ccc(Cl)cc2)c1	10.8	-10.0%	9.2%
CC(C)=CCCC(C)C1CC[C@@]2(C)C3=C(CC[C@@]12C)C1(C)CCC(O)C(C)(C)C1CC3 (some centres undefined)	.	-8.9%	28.2µM*
CCBr	.	0.8%	?
